Our source for the composite z-score and z-score values is PubChem BioAssay.

Molecules are shown by their SMILES. Active and inactive are the calls of the source. Unless noted, no rule for the calls is given here.

Test [1] relates to Wnt5a (protein binding on small-molecule microarray). Description: Wnt5a binders on small-molecule microarray, primary screen, biophysical, 635/667 nm fluorescence (AID 1142).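 Also: fluorescence read at 667 nm with signal to noise per printed feature.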 To be noted: 635 nm fluorescence, higher = more signal.
The nature of test [2]: cell viability in Huh7 cells, primary screen, cytotoxicity control for HCV replication inhibitor project, CellTiter-Glo luminescence, basal, 48 h (AID 1143).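 Also: Huh7 hepatoma cells carrying a hepatitis C replication reporter with no stimulus; test concentration not given here.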 Particulars: Huh7 HCV replicon, higher = more signal, called active from +8 up or from −8 down. (In ATP-based viability assays light output follows the ATP content of the culture.)
A short description of test [3]: P. aeruginosa biofilm formation inhibitors, primary screen, PAO1 strain, BacTiter-Glo luminescence, LB-PBS (AID 1144). Particulars: 12 h, higher = more signal.
Test [4] can be described thus: CREB reporter modulators without forskolin, primary screen, cell-based, PC12, CRE-LacZ reporter, unstimulated (AID 1145). To be noted: no forskolin, luminescence, 4.5 h, higher = more signal, called active from +8 up or from −8 down.
The nature of test [5]: CREB reporter modulators under forskolin, primary screen, cell-based, PC12, CRE-LacZ reporter, forskolin-stimulated (AID 1146).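 Also: PC12 cells with 6xCRE LacZ reporter stimulated by forskolin 10 µM; beta-galactosidase reporter signal reflecting CREB driven transcription.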 To be noted: luminescence, 4.5 h, higher = more signal, called active from +8 up or from −8 down.
The target of test [6] is Streptavidin (Streptomyces avidinii) (UniProt P22629). Description: streptavidin binders on small-molecule microarray, primary screen, artefact control for SMM compound annotation, biophysical, 635/667 nm fluorescence (AID 1147).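 Also: signal reflects streptavidin binding to arrayed compounds as a control protein.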 Particulars: streptavidin binding, higher = more signal.
Sequence of Streptavidin (Streptomyces avidinii) (P22629 whole entry, looked up): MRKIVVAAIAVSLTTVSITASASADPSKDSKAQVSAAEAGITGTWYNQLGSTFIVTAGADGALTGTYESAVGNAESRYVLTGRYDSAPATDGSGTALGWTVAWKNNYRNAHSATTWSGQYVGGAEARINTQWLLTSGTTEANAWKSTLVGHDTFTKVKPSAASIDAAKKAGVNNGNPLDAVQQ
Test [7] can be described thus: small-molecule binders of probe aInhba, primary screen, biochemical, small-molecule microarray, 635/667 nm fluorescence (AID 1148).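 Also: score merges 667nm spot fluorescence with signal-to-noise for antibody binding to printed compounds.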 Particulars: higher = more signal.
Test [8] has as its target Torsin-1A (Homo sapiens) (UniProt O14656). Description: torsin A binders from cell lysate, primary screen, small-molecule microarray, wild-type, 635/667 nm (AID 1149). Particulars: COS7 hTOR1A-WT lysate, 635 nm fluorescence, higher = more signal.
Test [9] has the same target. The test is described as follows: small-molecule binders of mutant TOR1A in lysate, primary screen, cell lysate, small-molecule microarray, COS7 lysate, 635/667 nm fluorescence (AID 1150).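 Also: score pools 667 nm emission and signal to noise measuring lysate protein binding.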 Particulars: COS7 hTOR1A mutant lysate, 635 nm fluorescence, higher = more signal.
The subject of test [10] is Sonic hedgehog protein (Shh). Description: small-molecule binders of Shh protein, primary screen, biochemical, small-molecule microarray, 635/667 nm fluorescence (AID 1151).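 Also: Shh protein binding to compounds spotted on small-molecule microarray slides; score combines spot fluorescence intensity with signal-to-noise across triplicate slides.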 Particulars: small-molecule microarray binding, 635 nm fluorescence; higher = more signal.
Test [11] can be described thus: E. coli DRC41 culture turbidity changes, primary screen, E. coli filamentation inducer project, strain DRC41, OD650, 48 h (AID 1152).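 Also: E. coli MC1000 strain DRC41 lacking acrAB efflux pump and sulA.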 Particulars: E. coli DRC41 (acrAB sulA), higher = more signal, called active from +8 up or from −8 down.
The nature of test [12]: small-molecule binders of probe aLefty1, primary screen, biochemical, small-molecule microarray, 635/667 nm fluorescence (AID 1153).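 Also: score merges spot fluorescence with signal-to-noise ratio from the scanned slide images.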 To be noted: higher = more signal.
A short description of test [13]: PSAC antagonists in infected red cells, primary screen, cell-based, P. falciparum Indochina, OD700, 1 h (AID 1154). Particulars: P. falciparum Indochina infected RBC osmotic lysis, higher = more signal, called active from +8 up or from −8 down.
Test [14] in a line: PSAC antagonists in infected red cells, primary screen, cell-based, P. falciparum Indochina, OD700, 2 h (AID 1155).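 Also: lysis reports solute entry through the parasite surface anion channel PSAC; channel blockers reduce lysis of infected cells.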 Particulars: P. falciparum Indochina infected erythrocytes, osmotic lysis OD700; higher = more signal, called active from +8 up or from −8 down.
Test [15] in a line: osmotic lysis modulators in infected erythrocytes, primary screen, PSAC antagonist project, cell-based, P. falciparum Indochina, OD700, 3 h (AID 1156). Particulars: higher = more signal, called active from +8 up or from −8 down.
A short description of test [16]: PSAC antagonists in infected red cells, primary screen, cell-based, P. falciparum Indochina, OD700, 18 h (AID 1157). To be noted: P. falciparum Indochina infected erythrocytes, osmotic lysis OD700, 18 h; higher = more signal, called active from +8 up or from −8 down.
A short description of test [17]: modulators of S6 phosphorylation in cells, primary screen, cell-based, A549, cytoblot, luminescence, serum-stimulated (AID 1158).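 Also: serum-stimulated A549 lung adenocarcinoma cells; signal is phosphorylated S6 detected by cytoblot immunostaining with HRP secondary.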 Particulars: A549 phospho-S6 cytoblot, 5 h, higher = more signal.
Test [18] has as its target NADPH oxidase 2 (Homo sapiens) (UniProt P04839). Description: NOX2-dependent H2O2 signal modulators, primary screen, NOX inhibitor project, cell-based, HEK293-NOX2, PMA-stimulated, Amplex Red fluorescence (AID 1159). Also: test concentration not given here. To be noted: 45 min, higher = more signal, called active from +8 up or from −8 down.
Test [19] deals with NADPH oxidase 4 (Homo sapiens) (UniProt Q9NPH5). The test is described as follows: NOX4-dependent H2O2 signal modulators, primary screen, NOX inhibitor project, cell-based, HEK293-NOX4, tetracycline-induced, Amplex Red fluorescence (AID 1160). Particulars: 45 min, higher = more signal, called active from +8 up or from −8 down.
Sequence of NADPH oxidase 4 (Homo sapiens) (Q9NPH5 whole entry, looked up): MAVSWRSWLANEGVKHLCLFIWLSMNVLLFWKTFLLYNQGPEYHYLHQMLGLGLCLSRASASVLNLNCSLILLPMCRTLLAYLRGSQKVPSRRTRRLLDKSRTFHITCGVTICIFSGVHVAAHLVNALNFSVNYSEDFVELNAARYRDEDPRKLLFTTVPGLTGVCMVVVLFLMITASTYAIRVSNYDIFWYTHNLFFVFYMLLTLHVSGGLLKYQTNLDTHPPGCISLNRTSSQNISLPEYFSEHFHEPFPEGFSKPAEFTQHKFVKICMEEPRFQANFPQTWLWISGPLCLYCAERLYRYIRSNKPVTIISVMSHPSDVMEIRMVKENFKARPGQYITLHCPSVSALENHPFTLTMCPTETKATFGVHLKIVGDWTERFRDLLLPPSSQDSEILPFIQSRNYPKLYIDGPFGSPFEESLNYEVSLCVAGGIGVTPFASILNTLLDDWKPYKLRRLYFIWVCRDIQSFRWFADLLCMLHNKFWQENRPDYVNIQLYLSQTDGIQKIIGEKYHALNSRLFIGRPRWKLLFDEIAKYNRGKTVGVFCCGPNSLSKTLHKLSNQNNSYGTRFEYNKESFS
In test [20] the target is NADPH oxidase 5 (Homo sapiens) (UniProt Q96PH1). Description: NOX5-dependent H2O2 signal modulators, primary screen, NOX inhibitor project, cell-based, HEK293-NOX5, Amplex Red fluorescence (AID 1161). To be noted: HEK293-NOX5, ionomycin, 45 min, higher = more signal.
Sequence of NADPH oxidase 5 (Homo sapiens) (Q96PH1 whole entry, looked up): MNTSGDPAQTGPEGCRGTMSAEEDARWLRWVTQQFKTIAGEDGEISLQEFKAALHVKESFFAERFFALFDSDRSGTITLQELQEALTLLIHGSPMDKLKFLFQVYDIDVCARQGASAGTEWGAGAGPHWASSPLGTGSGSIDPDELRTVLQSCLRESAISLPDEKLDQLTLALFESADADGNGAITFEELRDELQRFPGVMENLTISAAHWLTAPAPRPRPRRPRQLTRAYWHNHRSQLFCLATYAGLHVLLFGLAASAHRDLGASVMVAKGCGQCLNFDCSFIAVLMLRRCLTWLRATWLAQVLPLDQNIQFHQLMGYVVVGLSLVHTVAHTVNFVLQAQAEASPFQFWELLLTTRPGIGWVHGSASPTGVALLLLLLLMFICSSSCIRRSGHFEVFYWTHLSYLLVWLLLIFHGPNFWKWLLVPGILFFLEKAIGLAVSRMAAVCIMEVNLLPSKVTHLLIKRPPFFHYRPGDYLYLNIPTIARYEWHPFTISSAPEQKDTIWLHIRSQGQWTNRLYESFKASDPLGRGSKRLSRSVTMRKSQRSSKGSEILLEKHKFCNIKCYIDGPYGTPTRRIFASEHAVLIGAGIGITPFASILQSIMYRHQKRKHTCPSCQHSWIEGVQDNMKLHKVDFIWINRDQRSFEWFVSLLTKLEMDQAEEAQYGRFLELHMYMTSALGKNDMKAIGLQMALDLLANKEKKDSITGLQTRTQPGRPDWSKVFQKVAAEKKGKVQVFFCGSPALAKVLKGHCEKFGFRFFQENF

Sequence of NADPH oxidase 2 (Homo sapiens) (P04839 whole entry, looked up): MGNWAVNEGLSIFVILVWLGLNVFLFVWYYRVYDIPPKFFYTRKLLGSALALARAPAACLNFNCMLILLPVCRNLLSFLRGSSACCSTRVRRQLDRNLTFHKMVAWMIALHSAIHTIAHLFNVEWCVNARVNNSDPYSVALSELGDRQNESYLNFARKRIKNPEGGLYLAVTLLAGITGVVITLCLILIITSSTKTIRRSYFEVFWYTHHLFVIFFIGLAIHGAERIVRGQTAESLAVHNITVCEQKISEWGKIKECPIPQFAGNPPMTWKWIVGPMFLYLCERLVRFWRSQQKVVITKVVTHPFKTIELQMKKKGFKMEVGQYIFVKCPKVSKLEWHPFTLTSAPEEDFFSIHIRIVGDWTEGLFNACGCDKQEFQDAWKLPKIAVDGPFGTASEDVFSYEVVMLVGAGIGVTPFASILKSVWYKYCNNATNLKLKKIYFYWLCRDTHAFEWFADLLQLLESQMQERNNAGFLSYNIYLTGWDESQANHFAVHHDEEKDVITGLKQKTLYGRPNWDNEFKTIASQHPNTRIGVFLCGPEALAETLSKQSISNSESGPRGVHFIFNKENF
Sequence of Torsin-1A (Homo sapiens) (O14656 whole entry, looked up): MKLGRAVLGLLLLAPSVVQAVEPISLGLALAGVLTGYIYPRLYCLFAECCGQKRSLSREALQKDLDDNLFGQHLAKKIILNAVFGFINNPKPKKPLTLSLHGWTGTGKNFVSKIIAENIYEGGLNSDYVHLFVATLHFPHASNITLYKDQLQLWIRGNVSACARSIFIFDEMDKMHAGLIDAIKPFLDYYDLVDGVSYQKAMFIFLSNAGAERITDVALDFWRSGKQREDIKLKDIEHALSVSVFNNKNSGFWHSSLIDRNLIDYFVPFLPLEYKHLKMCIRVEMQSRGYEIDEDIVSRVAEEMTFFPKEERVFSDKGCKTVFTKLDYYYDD

`COc1ccc([Si](C)(C)[C@@H]2[C@@H](CC(=O)N3Cc4ccccc4C[C@H]3CO)O[C@]3(C(=O)N(Cc4ccc(I)cc4)c4ccccc43)[C@H]2C)cc1`: the composite z-score was 0.206 in test [1]; 0.143 in test [6]; -0.101 in test [7]; 0.211 in the test with Torsin-1A (Homo sapiens) [8]; 0.204 with Torsin-1A (Homo sapiens) [9]; 1.94 in [10]. In test [12], the composite z-score turned out to be 0.0063. In addition, the z-score in test [2] was -6.3 (inactive); in test [3], 0.199 (inactive); in test [4] it was -0.477 (inactive); in [5] it was 0.0658 (inactive); in [11], 1.35 (inactive); in [13], 4.93 (inactive). The z-score is 1.98 (inactive) in test [14]; 2.47 (inactive) in [15]; 1.21 (inactive) in test [16]; 0.192 in [17]; 1.19 (inactive) in test [18]; 1.15 (inactive) in test [19]. Further, in test [20], the z-score came to 0.652.
For the compound `COc1cc(Cc2cc3c(c(CCc4ccccc4)n2)[Si](C(C)C)(C(C)C)O[C@H]3c2ccccc2)cc(OC)c1OC`, the composite z-score is -0.0786 in test [1]; 0.537 in test [6]; 0.182 in test [7]; 0.707 in the test with Torsin-1A (Homo sapiens) [8]; -0.0236 in the test with Torsin-1A (Homo sapiens) [9]; -0.418 in [10]. The compound further showed a composite z-score in test [12] of 0.101. The z-score is -4.48 (inactive) in test [2]; 0.626 (inactive) in test [3]; 0.875 (inactive) in test [4]; 0.992 (inactive) in test [5]; -1.77 (inactive) in test [11]; -0.436 (inactive) in [13]. Moreover, the z-score in test [14] is 0.356 (inactive); in test [15], -3.89 (inactive); in [16], 0.0416 (inactive); in test [17], -0.557; in test [18] it was 1.25 (inactive); in test [19], -2.98 (inactive). Also, the z-score in test [20] is -3.87.
Regarding `C=CCNC(=O)[C@H]1[C@@H]2C(=O)O[C@@H](c3ccccc3)[C@@H](c3ccccc3)N2[C@@H](c2ccc(OCCO)cc2)[C@]12C(=O)N(C(=O)OCCOC)c1ccc(C#CCC(C(=O)OC)C(=O)OC)cc12`, the composite z-score in test [1] stood at 1.12; in [6], 1.26; in [7] it was 0.389; with Torsin-1A (Homo sapiens) [8], 0.77; with Torsin-1A (Homo sapiens) [9], 0.944; in test [10], 1.96. The compound also gave a composite z-score in test [12] of 0.123. In addition, the z-score in [2] was -1.17 (inactive); in test [3], 0.0229 (inactive); in test [4], 0.0614 (inactive); in [5] it was -0.228 (inactive); in test [11], -0.335 (inactive); in [13], 4.28 (inactive). Besides, the z-score in test [14] was 1.28 (inactive); in [15] it was 0.743 (inactive); in test [16] it was 0.656 (inactive); in test [17], -0.116; in test [18], 1.64 (inactive); in test [19], 0.791 (inactive). In addition, the z-score in test [20] was 0.621.
Take `CC(C)(C)OC(=O)N1[C@@H](C=C(Br)Br)COC1(C)C`: the composite z-score in test [1] is -0.0677; in [6], 0.29; in test [7], -0.15; with Torsin-1A (Homo sapiens) [8], 0.396; in the test with Torsin-1A (Homo sapiens) [9], 0.656; in test [10] it was 0.938. In test [12], this compound had a composite z-score of -0.147. Moreover, the z-score in [2] is -2.04 (inactive); in test [3], 0.278 (inactive); in [4] it was -0.104 (inactive); in test [5], 0.0695 (inactive); in [11], 1.98 (inactive); in test [13] it was -0.794 (inactive). For the same compound, the z-score in test [14] is -1.16 (inactive); in test [15], -0.884 (inactive); in test [16], -1.66 (inactive); in test [17], 0.855; in test [18], 2.82 (inactive); in [19] it was 0.4 (inactive). The z-score in test [20] was -0.152.
As for `Cc1ccc(S(=O)(=O)N2[C@@H](c3ccccc3)C(C(=O)O)=C[C@H]2C(C)(C)C)cc1`, the composite z-score in test [1] turned out to be 0.211; in test [6] it was 1.52; in test [7], 0.209; in the test with Torsin-1A (Homo sapiens) [8] it was 0.391; with Torsin-1A (Homo sapiens) [9] it was 0.985; in test [10] it was 0.719. This compound had a composite z-score in test [12] of -0.0318. Further, the z-score is -1.23 (inactive) in [2]; 0.137 (inactive) in test [3]; 0.238 (inactive) in test [4]; 0.926 (inactive) in [5]; -0.576 (inactive) in test [11]; 0.386 (inactive) in test [13]. In addition, the z-score in test [14] is 0.0156 (inactive); in [15], 0.136 (inactive); in test [16] it was 0.61 (inactive); in [17] it was -0.222; in [18], 0.384 (inactive); in test [19] it was -0.539 (inactive). The z-score in test [20] was -0.36.
